In PubChem BioAssay (EPA / NIEHS):
Inconclusive results are not listed. Calls of active or inactive are those of the source. Rule for the calls: active = hit-call score of the fitted dose curve at least 0.9, where 1 is the maximum; inconclusive = response in the unintended direction; inactive = score below 0.9.

Experiments:
[1] = TOX21_p53_BLA_p2_viability: Viability Assessment in the Tox21 HCT-116 p53 Agonism Beta-lactamase Assay, Phase 2 (AID 2283591);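 note: compound exposure lasted 16 h at 37 °C; actives lower the ATP signal meaning cytotoxicity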
Procedure, shortened: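 HCT-116 p53-bla cells (4000/well) rested 5 h at 37C, then received compounds in DMSO (217-fold dilution) for 16 h at 37C, 5% CO2. After the CCF4 read, CellTiter-Glo was added; ATP luminescence was read after 30 min at room temperature.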

[2] = target: Cellular tumor antigen p53 (Homo sapiens) (UniProt P04637); test: TOX21_p53_BLA_p2_ratio: Tox21 HCT-116 p53 Agonism Beta-lactamase Assay, Ratio, Phase 2 (AID 2283592)
Procedure, shortened: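 Gain-of-signal p53 agonism was scored from the beta-lactamase FRET ratio (460/530 nm, 405 nm excitation) in HCT116 cells treated 16 h at 37C, 5% CO2, with DMSO serving as negative control and baseline.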

[3] = TOX21_p53_BLA_p3_viability: Viability Assessment in the Tox21 HCT-116 p53 Agonism Beta-lactamase Assay, Phase 3 (AID 2283593);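 note: cells exposed to compound for 16 h before reading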
Procedure, shortened: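 HCT-116 cells (4000/well) rested 5 h at 37C, then got DMSO compounds by pin tool (217-fold dilution) for 16 h at 37C, 5% CO2. After the bla read, CellTiter-Glo was added and luminescence read at 30 min, room temperature.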

[4] = target: Cellular tumor antigen p53 (Homo sapiens) (UniProt P04637); test: TOX21_p53_BLA_p3_ratio: Tox21 HCT-116 p53 Agonism Beta-lactamase Assay, Ratio, Phase 3 (AID 2283596)
Procedure, shortened: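 HCT116 p53-bla cells (4000/well) given compound in DMSO (217-fold dilution) after 5 h, incubated 16 h at 37C. CCF4-AM substrate 2 h at room temperature; 460/530 nm emission ratio, gain fitted against DMSO.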

[5] = TOX21_p53_BLA_p4_viability: Viability Assessment in the Tox21 HCT-116 p53 Agonism Beta-lactamase Assay, Phase 4 (AID 2283597);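 note: hits lower the luminescence signal meaning cytotoxicity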
Procedure, shortened: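 Following a 16 h exposure at 37C, the treated HCT116 wells were first read for the FRET ratio. They were then lysed with CellTiter-Glo, and ATP luminescence was recorded after 30 min at room temperature.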

[6] = target: Cellular tumor antigen p53 (Homo sapiens) (UniProt P04637); test: TOX21_p53_BLA_p5_ratio: Tox21 HCT-116 p53 Agonism Beta-lactamase Assay, Ratio, Phase 5 (AID 2283599)
Procedure, shortened: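 HCT-116 cells carrying a p53-inducible beta-lactamase reporter were seeded at 4000 cells/well and dosed after 5 h with compound in DMSO (217-fold dilution). After 16 h at 37C, CCF4-AM substrate was added for 2 h, and the 460/530 nm emission ratio was scored as gain-of-signal versus DMSO.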

[7] = TOX21_p53_BLA_p5_viability: Viability Assessment in the Tox21 HCT-116 p53 Agonism Beta-lactamase Assay, Phase 5 (AID 2283600)
Procedure, shortened: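 After the 460/530 nm beta-lactamase measurement, the wells received an ATP-detection luciferase reagent; signal was read 30 min later at RT. Compound treatment lasted 16 h on cells pre-incubated 5 h post-seeding.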

[8] = target: Cellular tumor antigen p53 (Homo sapiens) (UniProt P04637); test: TOX21_p53_BLA_p4_ratio: Tox21 HCT-116 p53 Agonism Beta-lactamase Assay, Ratio, Phase 4 (AID 2283601)
Procedure, shortened: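 HCT116 cells carrying an inducible beta-lactamase reporter were plated at 4000 cells/well, rested 5 h, then exposed to compounds in DMSO (217-fold dilution) for 16 h at 37C. CCF4-AM substrate was loaded 2 h at room temperature; 460/530 nm emission ratio scored gain-of-signal versus DMSO.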

Measured: AC50

Sequence of Cellular tumor antigen p53 (Homo sapiens) (P04637 whole entry, looked up): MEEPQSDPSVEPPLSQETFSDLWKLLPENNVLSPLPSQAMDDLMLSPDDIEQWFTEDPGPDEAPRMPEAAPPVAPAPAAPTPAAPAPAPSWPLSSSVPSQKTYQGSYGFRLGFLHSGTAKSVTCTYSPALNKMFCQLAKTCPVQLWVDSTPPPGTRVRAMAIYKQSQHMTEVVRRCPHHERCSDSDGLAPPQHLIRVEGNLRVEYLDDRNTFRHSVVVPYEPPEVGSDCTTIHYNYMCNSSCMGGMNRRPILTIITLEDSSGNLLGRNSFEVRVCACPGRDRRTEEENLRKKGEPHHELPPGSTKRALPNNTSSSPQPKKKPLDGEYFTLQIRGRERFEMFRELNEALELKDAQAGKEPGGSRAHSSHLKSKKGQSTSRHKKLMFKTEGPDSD

O=C(NOCC1CC1)c1ccc(F)c(F)c1Nc1ccc(I)cc1Cl
active: [2] 7.89 µM | [3] 23 µM | [4] 23.9 µM | [5] 23 µM | [6] 20.5 µM | [7] 19.7 µM | [8] 30.5 µM
inactive: [1]

CC(CNC1CCCCC1)OC(=O)c1ccccc1 (configuration not stated)
not listed: [8]
inactive: all other assays above

O=C(O)c1ccccc1[N+](=O)[O-]
active: [2] 73.7 µM | [6] 86.4 µM
inactive: all other assays above

CC1CCCO1 (configuration not stated)
active: [6] 85.2 µM
inactive: all other assays above

[O]=[Bi]
inactive: all assays above

Nc1c(N=Nc2ccc(-c3ccc(N=Nc4cc(S(=O)(=O)O)c5ccccc5c4N)cc3)cc2)cc(S(=O)(=O)O)c2ccccc12
inactive: all assays above

COc1c(C)c2c(c(O)c1C/C=C(\C)CCC(=O)O)C(=O)OC2
active: [2] 0.0608 µM | [4] 0.102 µM | [5] 0.224 µM | [6] 0.127 µM | [8] 0.091 µM
inactive: [1] | [3] | [7]

COc1nc(N)nc2c1ncn2[C@@H]1O[C@H](CO)[C@@H](O)[C@@H]1O
inactive: all assays above

CC1(C)C[C@@H]1C(=O)N/C(=C\CCCCSC[C@H](N)C(=O)O)C(=O)O
inactive: all assays above

Cc1ncc(C[n+]2csc(CCOP(=O)(O)O)c2C)c(N)n1
inactive: all assays above

NC(N)=NCC1COc2ccccc2O1 (configuration not stated)
not listed: [8]
inactive: all other assays above

NC(=O)C(c1ccccc1)(c1ccccc1)[C@@H]1CCN(CCc2ccc3c(c2)CCO3)C1
inactive: all assays above

COc1cc(O)cc(O)c1
inactive: all assays above

CCCCCCCCS(=O)C(C)Cc1ccc2c(c1)OCO2 (configuration not stated)
active: [1] 78.9 µM | [2] 39.3 µM | [4] 90.9 µM | [5] 74.7 µM | [6] 86.8 µM | [7] 58.2 µM | [8] 88.7 µM
inactive: [3]

CN[C@H]1CC[C@@H](c2ccc(Cl)c(Cl)c2)c2ccccc21
active: [1] 33.6 µM | [3] 42 µM | [5] 34.6 µM | [8] 36.8 µM
inactive: [2] | [4] | [6] | [7]

CCN(CC)CCCC(C)Nc1c2ccc(Cl)cc2nc2ccc(OC)cc12 (configuration not stated)
active: [2] 25.8 µM | [4] 23.7 µM | [6] 38.7 µM | [8] 35.1 µM
inactive: [1] | [3] | [5] | [7]

CC(=O)Oc1ccc(C2(c3ccc(OC(C)=O)cc3)Oc3ccccc3NC2=O)cc1
active: [2] 2.17 µM | [6] 6.63 µM
inactive: all other assays above

CC1(COc2ccc(CC3SC(=O)NC3=O)cc2)CCCCC1 (configuration not stated)
active: [1] 28.8 µM | [2] 36.7 µM | [3] 35.1 µM | [4] 27.1 µM | [5] 18.6 µM | [6] 27.6 µM | [7] 21.6 µM | [8] 34.7 µM

OCC(O)[C@@H](O)[C@H](O)[C@H](O)CO[C@H]1O[C@H](CO)[C@@H](O)[C@H](O)[C@H]1O (some centres not stated)
inactive: all assays above

CNCCCC1c2ccccc2C=Cc2ccccc21
inactive: all assays above

CCC(C)n1ncn(-c2ccc(N3CCN(c4ccc(OC[C@H]5CO[C@](Cn6cncn6)(c6ccc(Cl)cc6Cl)O5)cc4)CC3)cc2)c1=O (some centres not stated)
inactive: all assays above

C=CCn1c(=O)n(CC=C)c(=O)n(CC=C)c1=O
not listed: [8]
inactive: all other assays above

O=C(O)c1cc(-c2ccccc2)nc2ccccc12
not listed: [8]
inactive: all other assays above

O=C(Nc1ccc(Br)cc1)c1cc(Br)c(Br)s1
inactive: [2] | [7] | [8]
active: [1] 23 µM | [3] 32.2 µM | [4] 18.8 µM | [5] 19.5 µM | [6] 19.9 µM

CCCCCCCCCCOCC(O)CN (configuration not stated)
active: [1] 36.8 µM | [5] 36.8 µM | [8] 42.9 µM
inactive: all other assays above

Cc1ccc(S(=O)(=O)NC(=O)NC2CCCCCCC2)cc1
inactive: all assays above

CN(C)c1nc(N(C)C)nc(N(C)C)n1
inactive: all assays above

Clc1cc(Cl)c(OCC#CI)cc1Cl
active: [2] 33.7 µM | [5] 23 µM | [6] 39.7 µM
inactive: all other assays above

CN1CCN(CCCN2c3ccccc3Sc3ccc(C(F)(F)F)cc32)CC1
active: [1] 36.4 µM | [5] 33.9 µM | [8] 43.1 µM
inactive: all other assays above

NC(=O)c1ccccc1C(N)=O
active: [2] 72.7 µM | [6] 73.1 µM
inactive: all other assays above

COc1ccc2c(c1)OC(C)(C)C(c1ccccc1)C2c1ccc(OCCN2CCCC2)cc1 (configuration not stated)
active: [3] 35.3 µM | [4] 43.8 µM | [5] 43.5 µM | [6] 36.7 µM | [7] 33.5 µM
inactive: [1] | [2]

c1ccc2c(CC3=NCCN3)cccc2c1
inactive: all assays above

CCOc1cc(-c2nccc3cc(OC)c(OC)cc23)cc(OCC)c1OCC
inactive: all assays above

N[C@@H](COP(=O)(O)O)C(=O)O
inactive: all assays above

O=C(/C=C/c1ccc([N+](=O)[O-])cc1)c1ccccc1
inactive: all assays above

COc1cc2c(cc1OC)-c1cc(=Nc3c(C)cc(C)cc3C)n(C)c(=O)n1CC2
active: [1] 39 µM | [2] 35.6 µM | [3] 33.4 µM | [4] 36.7 µM | [5] 36 µM | [6] 41.3 µM | [7] 32.7 µM | [8] 36.6 µM

COc1c(C)c2c(c(O)c1C/C=C(\C)CCC(=O)OCCN1CCOCC1)C(=O)OC2
active: [2] 0.139 µM | [4] 0.164 µM | [5] 0.805 µM | [6] 0.183 µM | [8] 0.194 µM
inactive: [1] | [3] | [7]

CC(C)(C)CC(C)(C)c1ccccc1O
active: [1] 74.6 µM | [2] 75.3 µM | [3] 68.9 µM | [4] 77.8 µM | [5] 65.9 µM | [6] 81.5 µM | [7] 68 µM | [8] 81.7 µM

CNCC[C@H](Oc1cccc2ccccc12)c1cccs1
active: [1] 35.4 µM | [2] 43.5 µM | [5] 35.4 µM | [8] 43.7 µM
inactive: all other assays above

CN1CCN(c2cc3c(nn2)Oc2ccccc2N3C)CC1
inactive: all assays above

CC[C@H]1CN2CCc3cc(OC)c(OC)cc3[C@@H]2C[C@@H]1C[C@H]1NCCc2cc(OC)c(OC)cc21
inactive: all assays above

CCN(CC)CCCN(c1ccccc1)C1Cc2ccccc2C1
active: [1] 9.12 µM | [2] 23.3 µM | [3] 26.6 µM | [4] 36.3 µM | [5] 2.11 µM | [6] 36.7 µM | [7] 30.6 µM | [8] 23 µM

COc1cc(C(=O)NS(=O)(=O)c2ccccc2C)ccc1Cc1cn(C)c2ccc(NC(=O)OC3CCCC3)cc12
active: [1] 14.2 µM | [2] 7.01 µM | [3] 7.45 µM | [4] 8.2 µM | [5] 8.18 µM | [6] 12.9 µM | [7] 10.1 µM | [8] 9.98 µM

O=C1c2c(O)ccc([N+](=O)[O-])c2C(=O)c2c([N+](=O)[O-])ccc(O)c21
active: [1] 7.2 µM | [2] 25.4 µM | [3] 9.74 µM | [4] 28.7 µM | [5] 11.7 µM | [6] 30.2 µM | [7] 9.58 µM | [8] 20.7 µM
